Compounds with a hit are over-represented: about 2.9% of the library has one in this group of screens.
APOBEC3G inh: APOBEC3G DNA deaminase inhibitors, primary screen, biochemical, fluorescence, single-stranded DNA substrate, uHTS | inhibition, % at 20 µM | 0.28% of 330,000 active | DNA dC->dU-editing enzyme APOBEC-3G (Homo sapiens), Q9HC16 | AID 493012, 2011 | recombinant A3G, ssDNA deamination FAM/TAMRA fluorescence;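 active = inhibition of at least 40% at 20 µM, with no more than 30% in the related APOBEC3A deaminase screen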
Target sequence (Q9HC16 whole entry, looked up): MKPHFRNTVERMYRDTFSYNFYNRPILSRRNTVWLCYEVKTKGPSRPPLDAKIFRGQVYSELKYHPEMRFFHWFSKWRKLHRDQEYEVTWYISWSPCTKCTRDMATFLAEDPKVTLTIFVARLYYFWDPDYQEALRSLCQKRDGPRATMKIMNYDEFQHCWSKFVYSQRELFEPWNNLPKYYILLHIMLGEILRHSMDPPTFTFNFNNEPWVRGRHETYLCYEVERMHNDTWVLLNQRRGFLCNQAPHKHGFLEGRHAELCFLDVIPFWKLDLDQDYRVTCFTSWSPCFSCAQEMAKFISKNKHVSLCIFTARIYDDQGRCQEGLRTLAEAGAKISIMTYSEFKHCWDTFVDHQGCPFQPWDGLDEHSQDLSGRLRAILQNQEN
H9c2 TAG inh: inhibitors of triacylglycerol accumulation, primary screen, cell-based, uHTS, fluorescence, H9c2; 0.66% of 230,000 active; inhibition, % at 12.5 µM; H9c2 cells, Nile Red lipid (TAG) fluorescence; cells loaded with 200 µM oleic acid;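 active = pattern-corrected inhibition of lipid staining of at least 50% with the nuclear-stain viability signal not falling by more than 50%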
NadD inh: inhibitors of S. aureus NadD, primary screen, biochemical, colorimetric, uHTS; purified NadD enzyme, colorimetric absorbance read-out; inhibition, % at 20 µM; 0.78% of 360,000 active; Nicotinate-nucleotide adenylyltransferase NadD (Staphylococcus aureus N315); in the data active = inhibition above about 26%
Cardio protect: cardioprotection against H2O2-induced cell death, primary screen, uHTS, H9c2 cells, ATPLite luminescence. H9c2 cardiomyocytes, H2O2 injury protection, 2 h. protection from H2O2 cell death, % at 20 µM. 0.63% of 360,000 active. AID 588492, 2011;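 active = compounds giving at least 50% protection of heart cells from peroxide-induced death in the single-dose screen, raw or plate-pattern-corrected value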
PfG6PD inh: PfG6PD enzyme inhibitors, primary screen, biochemical, fluorescence intensity, uHTS; glucose-6-phosphate dehydrogenase-6-phosphogluconolactonase (Plasmodium falciparum 3D7); PfGluPho enzyme, NADPH resazurin-diaphorase fluorescence; inhibition, % at 20 µM; 0.78% of 350,000 active; AID 504690, 2011;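 active = inhibition reaching at least a set limit at 20 µM in the primary screen, cut at about 59% in these data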
A3A deaminase: APOBEC3A ssDNA deaminase inhibitors, primary screen, selectivity assay for APOBEC3G inhibitor project, biochemical, FAM/TAMRA oligo cleavage fluorescence | recombinant A3A, FAM/TAMRA ssDNA deamination fluorescence | inhibition, % at 20 µM | 0.41% of 330,000 active | AID 493011, 2011;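 active = at least 40% inhibition at 20 µM here, with at most 30% in a related deaminase screen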
Target sequence (P31941 whole entry, looked up): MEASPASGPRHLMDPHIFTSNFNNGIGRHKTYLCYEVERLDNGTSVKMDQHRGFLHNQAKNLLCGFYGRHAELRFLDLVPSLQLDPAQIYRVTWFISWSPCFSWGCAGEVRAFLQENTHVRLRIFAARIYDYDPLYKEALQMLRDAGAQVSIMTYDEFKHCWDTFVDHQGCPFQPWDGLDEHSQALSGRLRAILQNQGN
PfGluPho conf: PfG6PD inhibitors, hit retest, confirmation, biochemical, fluorescence intensity, single concentration | shares compounds with PfG6PD inh | recombinant PfGluPho, NADPH-diaphorase-resazurin fluorescence | inhibition, % at 20 µM | 34% of 2,400 active | AID 504753, 2011;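 active = inhibition of at least 50% at 20 µM in any single replicate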
Diaphorase 10uM: diaphorase inhibitors and chemical oxidizers, confirmation, counter-screen for P. falciparum G6PD inhibitor project, biochemical, fluorescence intensity, 10 µM NADPH; diaphorase-coupled resazurin reduction, NADPH 10 uM; shares compounds with PfG6PD inh; inhibition, % at 20 µM; 39% of 820 active;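 active = average inhibition reaching 50% or more with the compound at 20 µM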;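 note: resorufin red fluorescence formed as diaphorase reduces resazurin using NADPH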
Diaphorase 30uM: diaphorase inhibitors and chemical oxidizers, confirmation, counter-screen for P. falciparum G6PD inhibitor project, biochemical, fluorescence intensity, 30 µM NADPH; shares compounds with PfG6PD inh; Diaphorase/resazurin coupled assay, resorufin fluorescence; inhibition, % at 20 µM; 29% of 820 active;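 active = inhibition averaging 50% or more, tested at 20 µM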
Of the large screens only hits and unclear results are named; the others gave an inactive call (follow-up assays come after a bar, where shown).

Cc1c(C(=O)c2ccc(F)cc2F)c2ccccn2c1CCC#N	PfG6PD inh 94 (no result: H9c2 TAG inh) | PfGluPho conf inactive
Nc1c(C(=O)N2CCOCC2)sc2nc(N3CCOCC3)c3c(c12)CCCC3	PfG6PD inh 65.5 | PfGluPho conf inactive
O=C(COC(=O)c1cccc(N2C(=O)C3CC=CCC3C2=O)c1)c1ccccc1 (stereo unspecified)	none (no result: H9c2 TAG inh)
Cc1ccc(-c2c(C(=O)N/N=C/c3ccsc3)nnn2-c2nonc2N)cc1	PfG6PD inh 82.2 (no result: H9c2 TAG inh) | PfGluPho conf 54.1 | Diaphorase 10uM inactive | Diaphorase 30uM inactive
CCn1nc(C)c(Br)c1C(=O)Sc1ccccc1Cl	none
O=C(Nc1ccc(S(=O)(=O)Nc2ncccn2)cc1)c1cccc(S(=O)(=O)N2CCCC2)c1	none
O=C(CCl)Nc1ccc(N=Nc2ccccc2)cc1	none (no result: APOBEC3G inh, H9c2 TAG inh, A3A deaminase)
CCOC(=O)C1(C)CCCN(C(=O)c2ccc(OC)cc2OC)C1 (stereo unspecified)	none (no result: APOBEC3G inh, PfG6PD inh, A3A deaminase)
O=C(CCc1ccccc1)NC1CCS(=O)(=O)C1 (stereo unspecified)	none
Cc1ccc(N(CC(=O)N/N=C/c2cccs2)S(C)(=O)=O)cc1Cl	PfG6PD inh 106 | PfGluPho conf 75 | Diaphorase 10uM 70 | Diaphorase 30uM 65
Cc1ccc(/C=C/C(=O)Nc2ccc(Oc3ccccc3)cc2)o1	PfG6PD inh 61 (no result: APOBEC3G inh, H9c2 TAG inh, A3A deaminase) | PfGluPho conf inactive
Cc1ccc(/C=N/NC(=O)c2cccc(S(=O)(=O)Nc3ccccc3Cl)c2)s1	PfG6PD inh 94 (no result: H9c2 TAG inh) | PfGluPho conf 80 | Diaphorase 10uM 76 | Diaphorase 30uM 61
O=S(=O)(O)c1cccc2c(N=Nc3ccc(O)c4ncccc34)cccc12	none (no result: APOBEC3G inh, H9c2 TAG inh, A3A deaminase)
Cc1ccc(NC(=O)c2cc(N3C(=O)C=CC3=O)ccc2Cl)cc1C	PfG6PD inh 77 | PfGluPho conf 81 | Diaphorase 10uM inactive | Diaphorase 30uM inactive
CCOc1ccc(NC(=O)C2CC(=O)N(Cc3ccco3)C2)cc1 (stereo unspecified)	none
CCN(CC)CCNc1cc(C)nc2c1C(=O)C(=O)C=C2N1CCCCC1	H9c2 TAG inh 82, PfG6PD inh 75 | PfGluPho conf inactive
COc1ccc(CCn2c(C)cc(C(=O)CN3C(=O)C(=O)N(C4CCCC4)C3=O)c2C)cc1OC	none
O=S(=O)(/N=C(/NS(=O)(=O)c1ccccc1)c1ccccc1)c1ccccc1	none
C=CCNC(=O)c1ccccc1NS(=O)(=O)c1ccc(SC)cc1	none (no result: H9c2 TAG inh)
COc1ccc(CN(C)S(=O)(=O)c2nnc(NC(=O)c3ccc(C)cc3)s2)cc1OC	PfG6PD inh 87.8 (no result: H9c2 TAG inh) | PfGluPho conf 70.2 | Diaphorase 10uM inactive | Diaphorase 30uM inactive
O=C1C(=NO)CCc2ccccc21	PfG6PD inh 62 (no result: APOBEC3G inh, A3A deaminase) | PfGluPho conf inactive
COc1cccc(CNC(=O)[C@@H]2CCCN2C(=O)[C@H]2CCCCN2C(=O)c2cccs2)c1	none (no result: APOBEC3G inh, H9c2 TAG inh, Cardio protect, PfG6PD inh, A3A deaminase)
C/C(=N\Nc1nc2c(s1)CCCC2)c1ccc(Cl)cc1	PfG6PD inh 65.7 | PfGluPho conf inactive
O=C(O)c1ccc2cccc(O)c2n1	PfG6PD inh 66 | PfGluPho conf inactive
COc1cc(/C=C2\SC(c3ccc(C)cc3)=NC2=O)cc(OC)c1O	PfG6PD inh 75 (no result: H9c2 TAG inh) | PfGluPho conf 53 | Diaphorase 10uM inactive | Diaphorase 30uM inactive
CC1(C(=O)NS(=O)(=O)c2cccc(C#N)c2)CCN1C(=O)C1(c2ccc(Cl)cc2)CCC1 (stereo unspecified)	none (no result: APOBEC3G inh, PfG6PD inh, A3A deaminase)
OC(CNCCC(c1ccccc1)c1ccccc1)COc1ccccc1 (stereo unspecified)	none
COc1ccc(CCNC(=O)CSc2nnc3ccc(-c4ccccn4)nn23)cc1OC	none
Cc1ccc(NC(=O)c2cc(N3C(=O)C=CC3=O)ccc2N2CCOCC2)cc1	PfG6PD inh 80 (no result: APOBEC3G inh, A3A deaminase) | PfGluPho conf 96 | Diaphorase 10uM inactive | Diaphorase 30uM inactive
CN1c2ccccc2N(C)C1(C)c1ccccc1	PfG6PD inh 63.7 (no result: APOBEC3G inh, H9c2 TAG inh, A3A deaminase) | PfGluPho conf inactive
COc1ccc(/C=N/N=C2/NC(=O)C(CC(=O)O)S2)cc1OCc1ccccc1Cl (stereo unspecified)	none (no result: H9c2 TAG inh)
Cc1ccc(/C=C/C(=O)Nc2ccc([N+](=O)[O-])cc2)o1	PfG6PD inh 88 (no result: H9c2 TAG inh) | PfGluPho conf inactive
O=S1(=O)N[C@H](Cc2ccccc2)COc2cc(N3CCC[C@@H]3CO)ccc21	none (no result: APOBEC3G inh, H9c2 TAG inh, Cardio protect, PfG6PD inh, A3A deaminase)
Cc1nc2ccccc2c(=O)n1/N=C/c1ccccc1O	none
C=CCSc1nnc(NC(=O)c2ccc3c(c2)OCCO3)s1	PfG6PD inh 99 (no result: APOBEC3G inh, A3A deaminase) | PfGluPho conf inactive
Cc1cc(C)nc(SCC(=O)N/N=C/c2cccc([N+](=O)[O-])c2)n1	PfG6PD inh 93 (no result: H9c2 TAG inh) | PfGluPho conf inactive
CCn1c(SCc2cccc(OC)c2)nc2ccccc2c1=O	none (no result: H9c2 TAG inh)
O=C(Nc1ccc(Oc2cccnc2)cc1)c1cccc([N+](=O)[O-])c1	PfG6PD inh 60.7 (no result: H9c2 TAG inh) | PfGluPho conf inactive
C=CCn1c(C)cc(C(=O)CSc2nnc(C3CC3)n2C2CC2)c1C	none
Cc1ccccc1OCC(=O)NCC(=O)OCC(=O)c1ccc([N+](=O)[O-])cc1	PfG6PD inh 70 | PfGluPho conf 52 | Diaphorase 10uM inactive | Diaphorase 30uM inactive
O=C(COC(=O)c1cnccn1)c1ccc([N+](=O)[O-])cc1	PfG6PD inh 79 | PfGluPho conf 68 | Diaphorase 10uM inactive | Diaphorase 30uM inactive
COC(=O)C1N[C@@H]([C@@H](NC(=O)COc2ccccc2)C(=O)NCc2ccsc2)SC1(C)C (stereo partly specified)	none
CCCOc1ccc(C(F)(F)F)cc1NC(=O)CCc1c(C)noc1C	none
CC1CCCCC1NC(=O)C(C)N1C(=O)c2ccccc2C1=O (stereo unspecified)	none
O=C1N=C(N2CCCCC2)S/C1=C/C1=Cc2ccccc2OC1	none
CCc1ccc(S(=O)(=O)/N=C2\C=C(Nc3ccc(O)cc3)C(=O)c3ccccc32)cc1	PfG6PD inh 94 (no result: H9c2 TAG inh) | PfGluPho conf inactive
CC1=CN2C(=NC(=O)CC2(C)C(=O)N(CC(=O)NC2CCCC2)Cc2ccc(Cl)cc2)C=C1 (stereo unspecified)	none (no result: H9c2 TAG inh)
C[C@@H]1C=C(C(=O)N2CCOCC2)O[C@H](OCc2ccc(CO)cc2)C1	none
C(=N\Nc1nc2ccccc2[nH]1)/c1ccccn1	PfG6PD inh 64 (no result: APOBEC3G inh, A3A deaminase) | PfGluPho conf 54 | Diaphorase 10uM inactive | Diaphorase 30uM inactive
